In the supplement of paper PMC5919970:
In all, about 2,000 compounds were measured (“fractional viability relative to vehicle”: median about 0.92, lowest 2% from about 0.11 on). The list comes from a sample in which the lowest values are over-represented; it also holds similar structures and randomly drawn compounds.

Test system: TYKNU
Test: fractional viability relative to vehicle; TYKNU is a high-grade serous ovarian cancer line; higher = less growth inhibition
Settings: 72 h, genotype: OPA1 knockout (sgOPA1 #2)
In short: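 TYKNU control cells or lentiCRISPRv2 knockout derivatives were plated at 500 cells per well in duplicate into drug-stamped 384-well plates holding a ~2100-compound library at 2 or 10 μM. Culture was in RPMI 1640 with 10% FBS at 37 °C in 5% CO2, with 72 h of drug treatment. Viability was measured by Cell Titer Glo luminescence, and the averaged duplicate treatment wells were normalised to duplicate control wells at the same plate position.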

Row | SMILES | fractional viability (2uM) | fractional viability (10uM)
1 | Nc1ccc(-c2ccc3ncc4ccc(=O)n(-c5cccc(C(F)(F)F)c5)c4c3c2)cn1 [Torin 2] | 0.36 | 0.363
2 | Cc1cc(C)c(CNC(=O)c2cc(-c3ccc(N4CCN(C)CC4)nc3)cc3c2c(C)cn3C(C)C)c(=O)[nH]1 | 0.878 | 0.945
3 | CS(=O)(=O)c1ccc(-c2nnc(/C=C/c3nnc(-c4ccc(C#N)cc4)o3)n2-c2ccccc2Cl)nc1 | 1.11 | 1.03
4 | COC(=O)c1ccc2c(c1)NC(=O)/C2=C(\Nc1ccc(N(C)C(=O)CN2CCN(C)CC2)cc1)c1ccccc1 [Nintedanib (BIBF 1120)] | 1.32 | 0.372
5 | O=C(c1ccc(C(=O)N2CCC(N3CCCC3)CC2)c(Nc2ccccc2)c1)N1CCC(N2CCCC2)CC1 | 0.924 | 0.857
6 | Nc1cccc(S(=O)(=O)N2CCCN(S(=O)(=O)c3ccc4c(c3)OCCO4)CC2)c1 | 0.783 | 0.849
7 | CCS(=O)(=O)Nc1ccc2c(c1)/C(=C(/Nc1ccc(CN3CCCCC3)cc1)c1ccccc1)C(=O)N2 [Hesperadin] | 0.544 | 0.113
8 | O=C(O)c1ccccc1 [Benzoic Acid] | 0.885 | 0.957
9 | Nc1nc(=S)c2ncn([C@H]3C[C@H](O)[C@@H](CO)O3)c2[nH]1 | 1.03 | 0.763
10 | CCS(=O)(=O)N1CCN(c2ccc(Nc3ncc(C(N)=O)c(NC4CC4)n3)cc2)CC1 | 0.781 | 0.496
11 | Cc1ccc(Nc2nccc(N(C)c3ccc4c(C)n(C)nc4c3)n2)cc1S(N)(=O)=O [Pazopanib] | 1.14 | 0.605
12 | C=CC(=O)N1C/C(=C\c2ccc([N+](=O)[O-])cc2)C(=O)/C(=C/c2ccc([N+](=O)[O-])cc2)C1 | 0.0989 | 0.111
13 | Cc1cc(C)nc(SCC(=O)Nc2ncc(Cc3cccc4ccccc34)s2)n1 | 0.904 | 0.931
14 | CC(=O)Nc1ccc(C(=O)Nc2ccccc2N)cc1 [CI994 (Tacedinaline)] | 0.755 | 0.434
15 | Cc1ccc(-n2sc(=O)n(Cc3ccc(F)cc3)c2=O)cc1 | 0.801 | 0.457
16 | O=C(Cc1cccc(OC(F)(F)F)c1)Nc1ccc(CCCCc2nnc(NC(=O)Cc3ccccn3)s2)nn1 | 0.25 | 0.2
17 | Cn1nnc(-c2ccc3c(c2)[nH]c2nc(Cc4ccccc4)nc(NC4CCC(N)CC4)c23)n1 (stereo unspecified) | 1.01 | 0.765
18 | N#C/C(=C1/SC[C@@H](c2ccc(Cl)cc2Cl)S1)n1ccnc1 [Luliconazole] | 0.989 | 0.818
19 | Cc1cc([N+](=O)[O-])ccc1NS(=O)(=O)c1cc(Cl)ccc1Cl | 0.656 | 0.476
20 | Cc1nn(-c2ccccc2)c(C)c1C=NN1CCN(Cc2ccccc2)CC1 | 0.946 | 0.905
21 | NC(=O)N/N=C/c1ccc([N+](=O)[O-])o1 [Nitrofural] | 1.55 | 1.47
22 | COc1ccc(CCNCc2ccc(OCc3ccc(Cl)nc3)c(OC)c2)cc1OC | 1.04 | 0.914

Row | SMILES | fractional viability (2uM) | fractional viability (10uM)
23 | CCOC(=O)c1ccc(NC2CCCCC2)c(N)c1 [Ferrostatin-1 (Fer-1)] | 1.03 | 0.934
24 | Cc1c[nH]c(/C=C2\C(=O)Nc3ccccc32)c1CCC(=O)O | 0.793 | 0.846
25 | C[C@H]1O[C@@H](O[C@H]2[C@@H](O)C[C@H](O[C@H]3[C@@H](O)C[C@H](O[C@H]4CC[C@@]5(C)[C@H](CC[C@@H]6[C@@H]5C[C@@H](O)[C@]5(C)[C@@H](C7=CC(=O)OC7)CC[C@]65O)C4)O[C@@H]3C)O[C@@H]2C)C[C@H](O)[C@@H]1O [Digoxin] | 0.141 | 0.0738
26 | Clc1ccc(NN=C(c2ccccc2)c2ccccn2)nc1 | 0.229 | 0.0582
27 | OCCn1cc(-c2cnc3nnn(Cc4ccc5ncccc5c4)c3n2)cn1 | 1.09 | 1.14
28 | C=C1/C(=C\C=C2/CCC[C@]3(C)[C@@H]([C@H](C)CCCC(C)(C)O)CC[C@@H]23)C[C@@H](O)C[C@@H]1O [Calcitriol] | 0.965 | 0.937
29 | OCCOc1ccc(/C(=C(/CCCl)c2ccccc2)c2ccccc2)cc1 [Ospemifene] | 0.854 | 0.735
30 | COc1ccc(C[C@H](NC(=O)[C@H](C)NC(=O)CN2CCOCC2)C(=O)N[C@@H](Cc2ccccc2)C(=O)[C@@]2(C)CO2)cc1 | 0.149 | 0.144
31 | C[C@H](Nc1ncnc2nc[nH]c12)c1cc2cccc(Cl)c2c(=O)n1-c1ccccc1 | 0.926 | 1.05
32 | CCN1CCN(Cc2ccc(C(=O)Nc3ccc(C)c(Oc4ccc5c(c4)CC(=O)N5)c3)cc2C(F)(F)F)CC1 | 0.782 | 0.462
33 | CCNC(=O)C#Cc1ccc2c(C(=Nc3ccc(CN(C)C)cc3)c3ccccc3)c(O)[nH]c2c1 | 0.276 | 0.0913
34 | C=C1[C@H](CO)[C@@H](O)C[C@@H]1n1cnc2c(=O)[nH]c(N)nc21 [Entecavir Hydrate] | 1.01 | 0.935
35 | CC1(C)S[C@@H]2[C@H](NC(=O)[C@H](NC(=O)N3CCN(S(C)(=O)=O)C3=O)c3ccccc3)C(=O)N2[C@H]1C(=O)O [Mezlocillin Sodium] | 0.892 | 0.979
36 | Cc1coc2c1C(=O)C(=O)c1c-2ccc2c1CCCC2(C)C [Tanshinone IIA] | 0.599 | 0.327
37 | C[C@H](NC(=O)CCc1nc2ccccc2c(=O)[nH]1)c1ccccc1 | 0.861 | 0.876
38 | CCN(CC)CCN(Cc1ccc(-c2ccc(C(F)(F)F)cc2)cc1)C(=O)Cn1c(SCc2ccc(F)cc2)nc(=O)c2c1CCC2 | 0.76 | 0.0367
39 | COC(=O)N1CCN(Cc2cccc(NC(=O)Nc3ccc(C)nc3)c2F)CC1 | 1.01 | 0.982
40 | CNCc1ccc(C)c(NC(=O)c2ccc(Nc3nc(-c4ccccc4)c4ccccc4n3)cc2)c1 | 1.13 | 0.134
41 | NC(=O)c1cnc2[nH]ccc2c1N[C@@H]1[C@@H]2CC3C[C@H]1C[C@@](O)(C3)C2 | 0.989 | 1
42 | C=CC(=O)Nc1cccc(Sc2nc(Nc3ccc(N4CCN(C)CC4)cc3)ncc2Cl)c1 | 1.31 | 0.1
43 | N#CC(=C(/N)Sc1ccccc1N)/C(C#N)=C(\N)Sc1ccccc1N | 1.36 | 1.25
